Screens deposited in PubChem BioAssay by Center for Chemical Genomics, University of Michigan.
The full list was thinned out, with hits kept by preference.
Dicer processing: inhibitors of human Dicer processing of pre-microRNA. cat-ELCCA pre-miR-21 Dicer processing, chemiluminescence; hits give high values. z-score at 25 µM. 6% of 47,000 active. AID 1347074; in the data active = z-score above about 3, passing the limit was not always enough;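 note: plate controls were vehicle for no effect and no enzyme for full effect; higher signal means more uncleaved substrate so more Dicer inhibition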
* marks the source's active call; other numbers are inactive results.

Results for O=c1c(OS(=O)(=O)c2ccccc2)c(-c2ccccc2)oc2ccccc12 ?
Dicer processing: -0.97

How did Cc1nn(C)c2ncc3c(=O)n(Cc4ccccc4Cl)n(C)c3c12 do in these assays?
Dicer processing: 1.41

Results for CC(C)(C)NS(=O)(=O)c1cccc2cccnc12 ?
Dicer processing: -0.27

What do the screens show for `CN(C)c1ccc(C(O)C(=O)c2ccccc2)cc1` (stereo not given)?
Dicer processing: -0.12

Results for O=C1Sc2ccc(S(=O)(=O)Nc3ccc(F)cc3)c3cccc1c23 ?
Dicer processing: 3.51*

How did O=C(c1ccc(Cl)cc1)N(c1ccccc1)n1c(-c2cccc([N+](=O)[O-])c2)csc1=S do in these assays?
Dicer processing: -1.13

Results for CCSc1nnc2nc3c4ccccc4c4ccccc4c3nn12 ?
Dicer processing: 1.26

Results for O=C(O)c1ccccc1NS(=O)(=O)c1ccc2c3c(cccc13)C(=O)S2 ?
Dicer processing: -0.85

Results for COCCCNc1ccc([N+](=O)[O-])c(NCCCOC)c1C#N ?
Dicer processing: -0.36

How did CCOC(=O)Cn1c2ccc(F)cc2c2nc3ccccc3nc21 do in these assays?
Dicer processing: 0.35

Results for O=c1[nH]c(-c2cccc(Oc3ccccc3)c2)nc2ccccc12 ?
Dicer processing: 0.35

Results for CCOC(=O)c1c(NC(=O)c2ccco2)sc2c1CCC(C)C2 (stereo not given) ?
Dicer processing: 3.27*

How did CCCc1[nH]nc2c1C1(CCN(C)CC1C)C(C#N)=C(N)O2 (stereo not given) do in these assays?
Dicer processing: -2.39

What do the screens show for `O=C(O)CCC(=O)Nc1ccc(C(=O)O)c(O)c1`?
Dicer processing: 6.1*

Results for Cn1c2c(c(=O)n(C)c1=O)CN(Cc1ccc(CN3CNc4c(c(=O)n(C)c(=O)n4C)C3)cc1)CN2 ?
Dicer processing: 3.77*

Results for c1ccc2c(c1)CCN2Cn1nnc2ccccc21 ?
Dicer processing: 4.42*

What do the screens show for `C=CCOc1ccc(/C(O)=C2/C(=O)C(=O)N(CCCOC)C23C(=O)N(C)c2ccccc23)cc1` (stereo not given)?
Dicer processing: 3.56*

How did COc1ccc(O)c(C2=NN3C(C2)c2ccccc2OC3c2ccc(OC)c(OC)c2)c1 (stereo not given) do in these assays?
Dicer processing: 5.95*

What do the screens show for `O=c1c(N2CCCCC2)c(N2CCCCC2)c1=O`?
Dicer processing: 7.35*

Results for O=C(NCC1CC1)Nc1ccc2c(c1)CCO2 ?
Dicer processing: 1.04

What do the screens show for `CSc1nc2n(n1)C(N)=C(C#N)C(c1ccccc1)N2` (stereo not given)?
Dicer processing: -1.9

What do the screens show for `CCCS(=O)(=O)c1c(S(=O)(=O)CCC)c2ccc(C(N)=O)cn2c1C(=O)c1ccc(F)cc1`?
Dicer processing: 35.1

How did CCS(=O)(=O)N1CCN(Cc2cc(Br)ccc2O)CC1 do in these assays?
Dicer processing: 4.87*

How did CC(=O)Cn1nc2n(c1=O)-c1ccccc1SC2 do in these assays?
Dicer processing: -0.18

What do the screens show for `COc1ccc(OC2C(=O)N(Cc3ccc4c(c3)OCO4)C2c2ccc3c(c2)OCO3)cc1` (stereo not given)?
Dicer processing: 1.57

What do the screens show for `CCOC(=O)c1c(C)c2c(=O)[nH]cnc2n1-c1ccccc1`?
Dicer processing: -0.11

What do the screens show for `COc1ccc(OC)c(C2SCCN2S(=O)(=O)c2ccc3ccccc3c2)c1` (stereo not given)?
Dicer processing: 5.47

Results for COc1ccc(-c2nc(-c3ccccn3)no2)cc1OC ?
Dicer processing: 1.16

What do the screens show for `NC(=O)COc1ccc(C2=Nc3ccccc3NC(c3ccccc3)C2)cc1` (stereo not given)?
Dicer processing: 1.4

How did Cc1cc2nc(-c3cc4cc(Cl)cc(Cl)c4oc3=O)[nH]c2cc1C do in these assays?
Dicer processing: 4.72*

How did CC(C)C1C(=O)CC(c2ccccc2)NC1c1ccccc1 (stereo not given) do in these assays?
Dicer processing: 0.45

How did COc1ccc(C(=O)CSc2nc(C)cc(C)n2)cc1C do in these assays?
Dicer processing: -0.42

How did Cc1cccc(/C=C2\SC(=S)N(/N=C/c3ccc(Cl)cc3Cl)C2=O)c1 do in these assays?
Dicer processing: -1.35

How did Cc1ccc(-c2c3c(=O)n(C)c(=O)n(C)c3cn2C)cc1 do in these assays?
Dicer processing: 0.83

How did Oc1ccccc1/C=N/NC(=S)NC1CC2CC1C1C=CCC21 (stereo not given) do in these assays?
Dicer processing: 3.83*

Results for C=CCn1c(=S)sc2c(=O)n(/N=C/c3ccc(Cl)cc3Cl)c(C)nc21 ?
Dicer processing: -1.78

What do the screens show for `CCOc1ccc(C(=O)CC2(O)C(=O)Nc3ccccc32)cc1` (stereo not given)?
Dicer processing: 3.36*

What do the screens show for `Cc1ccc(-c2nnc(Nc3cccc(O)c3)c3ccccc23)cc1S(=O)(=O)N(C)C`?
Dicer processing: 0.46

What do the screens show for `CCCC1=NC(C)(C)Cc2cc(OC)c(OC)cc21`?
Dicer processing: 1.15

How did CCOc1ccc(-c2nc(-c3ccc(-c4cccc(OC)c4)nc3OC)no2)cc1 do in these assays?
Dicer processing: 0.66

How did S=C(NCCc1ccccc1)N/N=C/c1ccccc1Cl do in these assays?
Dicer processing: 1.55

Results for CCOC(=O)N/N=C/c1ccc2c(c1)OCO2 ?
Dicer processing: 2.89

Results for FC(F)(F)c1cc(-c2ccc3c(c2)OCO3)n[nH]1 ?
Dicer processing: -0.7

What do the screens show for `NCC(c1ccccc1)c1c[nH]c2ccccc12` (stereo not given)?
Dicer processing: -0.35

How did CC(=O)C1C(=O)c2cccc([N+](=O)[O-])c2C1=O (stereo not given) do in these assays?
Dicer processing: -1.24

How did CCOC(=O)/C(C#N)=C/c1ccc(Cl)c(Cl)c1 do in these assays?
Dicer processing: 0.94

How did COc1c(Cl)cc(Cl)cc1-c1csc(NC(=O)C(Cl)(Cl)Cl)n1 do in these assays?
Dicer processing: 0.67

How did CCOC(=O)c1cccc(C(=O)O)n1 do in these assays?
Dicer processing: 0.56

What do the screens show for `Cn1nc(C(F)(F)F)c(-c2ccccc2)c1NC(=O)C1C2C=CC(C2)C1C(=O)O` (stereo not given)?
Dicer processing: 0.56

Results for O=C(Nc1nnc(CCSc2ccc3ccccc3c2)s1)c1ccco1 ?
Dicer processing: 1.01

Results for Cc1ccc(CN2C(=O)C(O)(CC(=O)c3ccc(C)o3)c3cc(Cl)ccc32)cc1 (stereo not given) ?
Dicer processing: 3.71*

What do the screens show for `CC(=O)c1ccc(Oc2ncc([N+](=O)[O-])s2)cc1`?
Dicer processing: -0.7

Results for Cc1nc2c(cnn2-c2ccccc2)c(=O)n1/N=C/c1ccc2c(c1)OCO2 ?
Dicer processing: 2.13

Results for CN(C)CCOC(=O)c1cc2ccccc2o1 ?
Dicer processing: 0.63

Results for CC(C)c1ccc(S(=O)(=O)/N=C(\N)CSc2ccc(Cl)cc2)cc1 ?
Dicer processing: -0.68

How did O=C(NN1CC(=O)N(c2cc(Cl)cc(Cl)c2)CC1=O)c1cccs1 do in these assays?
Dicer processing: -0.11

Results for Cc1ccc(NC2=NC(c3ccc(Cl)cc3)n3c(nc(C)cc3=O)N2)cc1 (stereo not given) ?
Dicer processing: 0.15

What do the screens show for `Cc1ccc(S(=O)(=O)NC(=O)Nc2ccc(CC#N)cc2)cc1`?
Dicer processing: -0.44

How did COc1ccccc1NC(=O)Nc1nc(-c2ccc(F)c(F)c2)cs1 do in these assays?
Dicer processing: -3.09
